Screening data deposited in PubChem BioAssay by several laboratories.
PP1 inh: PP1-alpha phosphatase inhibitors, primary screen, counter-screen for PP5 inhibitor project, biochemical, fluorescence, OMFP substrate, single point; purified PP1alpha; inhibition, % at 6.7 µM; 320,000 tested, 0.9% active;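 active = inhibition above the mean inhibition of all tested compounds plus 3 SD, computed separately for each screening campaign, cut at about 15% in these data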
Target sequence (P62136 whole entry, looked up): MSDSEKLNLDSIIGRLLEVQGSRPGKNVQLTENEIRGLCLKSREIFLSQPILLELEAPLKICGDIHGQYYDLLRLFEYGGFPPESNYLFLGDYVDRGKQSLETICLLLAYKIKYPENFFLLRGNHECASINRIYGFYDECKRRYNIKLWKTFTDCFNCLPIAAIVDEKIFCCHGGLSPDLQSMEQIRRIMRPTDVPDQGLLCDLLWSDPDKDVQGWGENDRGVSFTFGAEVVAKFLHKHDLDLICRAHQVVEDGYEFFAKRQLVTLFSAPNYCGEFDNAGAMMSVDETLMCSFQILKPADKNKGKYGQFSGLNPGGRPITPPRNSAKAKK
CSC inhib: cancer stem cell viability inhibitors, primary screen, luminescence; cancer stem cell-like cells viability; inhibition, % at 7.5 µM; 300,000 tested, 1.1% active; in the data active = inhibition above about 75%; inconclusive = no clear call, values can overlap the other calls; tested in HMLE shEcad cells
Beta cell apopt: inhibitors of cytokine-induced beta cell apoptosis, primary screen, luminescence; INS-1E cytokine-induced death, ATP luminescence, 48 h; percent of positive-control rescue, neutral wells zero; protection from apoptosis, % (no concentration beside the values); 300,000 tested, 0.8% active;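 active = Every replicate reaches about 75%, or at least half do and their mean reaches it too, limit read from the data; inconclusive = At least half of replicates reach the limit but their mean does not; inactive = Under half of replicates reach the limit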;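 also: 0% = cytokine-treated negative control wells and 100% = positive control rescue; higher means more ATP so stronger rescue from cytokine killing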
Mdm2 MdmX PPI: inhibitors of human Mdm2-MdmX association, primary screen, cell-based, luminescence, split luciferase, SaOS-2, uHTS | SaOS-2 split-luciferase Mdm2/MdmX complementation | Protein Mdm4 (Homo sapiens) + E3 ubiquitin-protein ligase Mdm2 (Homo sapiens), … | inhibition, % at 8 µM | 330,000 tested, 3% active;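 active = inhibition of at least 50% at 8 µM in the primary screen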
Calb FLC: C. albicans growth inhibition with fluconazole, primary screen, CaCi-2 strain, Alamar Blue fluorescence | C. albicans CaCi-2 (fluconazole-resistant clinical isolate) + fluconazole, 48 h | growth inhibition, % (no concentration beside the values) | 300,000 tested, 0.57% active;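 active = growth inhibition above about 58% in most replicates, limit read from the data, passing the limit was not always enough; inconclusive = exactly half the replicates above a set limit; inactive = most replicates below a set limit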;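 also: all wells also contain fluconazole at 8 µg/ml as a sub-toxic cotreatment; 0% = median of DMSO wells and 100% = median of geldanamycin control wells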
PP5 inh: PP5 phosphatase inhibitors, primary screen, biochemical, fluorescence; 320,000 tested, 0.18% active; AID 1987, 2009; inhibition, % at 6.7 µM; purified PP5c, OMFP substrate fluorescence; Serine/threonine-protein phosphatase 5 (Homo sapiens), P53041;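 active = inhibition above the campaign's mean inhibition across all tested compounds plus 3 SD, cut at about 9.5% in these data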;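 also: 0% = DMSO only and 100% = 100 µM cantharidin control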
Mdm2-MdmX conf: Mdm2-MdmX complex disruptors, retested hits, confirmation, luminescence, single concentration | 10,000 tested, 55% active | Mdm2-MdmX binding, luminescent assay | AID 489028, 2010 | inhibition, % at 8 µM | shares compounds with Mdm2 MdmX PPI; in the data active = inhibition above about 40%
FLuc counter: full-length luciferase signal inhibition, confirmation, counter-screen for Mdm2/MdmX interaction inhibitor project, cell-based, single concentration, SaOS-2 | SaOS-2 full-length luciferase counterscreen, luminescence | shares compounds with Mdm2 MdmX PPI | inhibition, % at 8 µM | 6,200 tested, 77% active;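 active = mean inhibition at 8 µM reaching about 37%, which flags the compound as non-specific, limit read from the data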;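 also: p53-null SaOS-2 cells with luciferase driven by a doxycycline-inducible promoter; compound on cells about two nights before reading with doxycycline added after day one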
Numbers without * were called inactive; u = inconclusive; x = not tested or not shown. Sampled rows, rich in hits. Any-hit rate of the full collection: about 4.9%.

SMILES	PP1 inh	CSC inhib	Beta cell apopt	Mdm2 MdmX PPI	Calb FLC	PP5 inh	Mdm2-MdmX conf	FLuc counter
O=C(CN1CCCCC1)Nc1ccc(NC(=O)c2ccc(Cl)cc2)cc1Cl	-1	39	21	57*	u	1	14	x
CCC1CCc2sc(C(=O)NCC(c3ccccc3OC)N3CCCC3)cc2C1 (stereo not drawn)	-2	-9	0	75*	x	0	18	x
COc1ccccc1/C=N/OCc1cc(C(C)=O)ccc1OC	0	-7	u	1	-4	2	x	x
CCOC(=O)N1CCN(CCC(=O)Nc2cc(C)ccc2C)CC1	5	-4	x	24	-5	-2	x	x
O=C1NCCO1	-1	-7	2	10	x	-1	x	x
CC(=O)c1ccc(N2CCN(C(=O)c3cc(-c4ccncc4)nc4ccc(Cl)cc34)CC2)cc1	-3	1	3	63*	-7	1	30	x
COC(=O)COc1ccc(S(=O)(=O)Nc2ccc3c(c2)OCO3)cc1Cl	-1	8	-14	52*	-4	3	29	x
COc1cc2cc(CN(CCc3ccccc3C)C(=S)NCCCN(C)C)c(=O)[nH]c2cc1OC	2	3	1	55*	-6	2	22	x
COc1ccc(C(CCN2CCOCC2)c2c(O)cc(OC)cc2OC)cc1 (stereo not drawn)	4	-1	-5	9	-12	3	x	x
O=[N+]([O-])c1cc2c(cc1Br)CCN2	-3	-5	-1	-10	5	-2	x	x
N#Cc1ccc2nc3c(nc2c1)CCCC3	4	x	x	5	-4	-3	x	x
CN(C)CCOc1nc(-c2ccccc2)nc2c1oc1ccccc12	-4	37	59	71*	31	-1	29	x
CC(C)(C)n1nnnc1C(c1cccs1)N(Cc1ccc(Cl)cc1)CC1CCCO1 (stereo not drawn)	1	27	7	56*	-2	3	57*	70*
N/C(=N\OC(=O)C12CC3CC(CC(C3)C1)C2)c1ccncc1	-4	22	x	84*	-35	0	14	x
COc1ccc(-c2nc3cc(C)ccn3c2NC(=O)c2ccccc2OC)cc1	0	0	10	-12	x	-1	x	x
CCNc1nc(OC)nc(N(OC)S(=O)(=O)c2ccc(C)cc2)n1	-2	-7	-5	-1	-2	-1	x	x
Cc1cccc(C(=O)OC2CCN(C)CC2)c1	0	47	-2	22	-4	2	x	x
CC(=O)Nc1ccc(NC(=O)COC(=O)c2c(C)nn(-c3ccccc3)c2C)cc1	1	-32	2	-8	51	4	x	x
COc1cc(C(=O)NCC(=O)N2CCN(S(=O)(=O)c3cc(C)ccc3C)CC2)cc(OC)c1OC	-5	31	1	53*	2	2	52*	42*
CN(C)CCCNc1ncnc2c1c(-c1ccccc1)cn2-c1ccccc1	2	15	2	61*	-2	5	42*	89*
COc1ccc(-c2nc3c(-c4ccc(F)cc4)cnn3cc2C)cc1F	-3	7	2	8	6	-1	x	x
COc1ccc(S(=O)(=O)NCc2ccccn2)cc1NC(=O)c1ccccc1F	-2	51	6	42	-5	0	x	x
Cc1nc(N)c(C#N)c(-c2cccnc2)c1C	-1	-16	-17	51*	5	0	28	x
